From PubChem BioAssay
A number with no mark means an inactive call. Activity calls are given as the source filed them. Rule as the data show it, unless noted: active = inhibition above about 36%; inactive = the rest.

Key:
[1] = target: Nuclear receptor coactivator 3 (Homo sapiens) (UniProt Q9Y6Q9); test: NCOA3 GAL4-fusion reporter inhibition – cell-based, luminescence, quadruplicate, confirmation (AID 588792;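 active = mean inhibition over 43.08%, the solvent-only control mean plus 3 SD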;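 also: 0% = DMSO treated cells and 100% = gossypol at 36 µM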); details: HEK293 GAL4-SRC3 luciferase reporter, at 3.6 µM, stronger effect = higher value
Chain of Nuclear receptor coactivator 3 (Homo sapiens) (Q9Y6Q9 whole entry, looked up, the tested form may be a part): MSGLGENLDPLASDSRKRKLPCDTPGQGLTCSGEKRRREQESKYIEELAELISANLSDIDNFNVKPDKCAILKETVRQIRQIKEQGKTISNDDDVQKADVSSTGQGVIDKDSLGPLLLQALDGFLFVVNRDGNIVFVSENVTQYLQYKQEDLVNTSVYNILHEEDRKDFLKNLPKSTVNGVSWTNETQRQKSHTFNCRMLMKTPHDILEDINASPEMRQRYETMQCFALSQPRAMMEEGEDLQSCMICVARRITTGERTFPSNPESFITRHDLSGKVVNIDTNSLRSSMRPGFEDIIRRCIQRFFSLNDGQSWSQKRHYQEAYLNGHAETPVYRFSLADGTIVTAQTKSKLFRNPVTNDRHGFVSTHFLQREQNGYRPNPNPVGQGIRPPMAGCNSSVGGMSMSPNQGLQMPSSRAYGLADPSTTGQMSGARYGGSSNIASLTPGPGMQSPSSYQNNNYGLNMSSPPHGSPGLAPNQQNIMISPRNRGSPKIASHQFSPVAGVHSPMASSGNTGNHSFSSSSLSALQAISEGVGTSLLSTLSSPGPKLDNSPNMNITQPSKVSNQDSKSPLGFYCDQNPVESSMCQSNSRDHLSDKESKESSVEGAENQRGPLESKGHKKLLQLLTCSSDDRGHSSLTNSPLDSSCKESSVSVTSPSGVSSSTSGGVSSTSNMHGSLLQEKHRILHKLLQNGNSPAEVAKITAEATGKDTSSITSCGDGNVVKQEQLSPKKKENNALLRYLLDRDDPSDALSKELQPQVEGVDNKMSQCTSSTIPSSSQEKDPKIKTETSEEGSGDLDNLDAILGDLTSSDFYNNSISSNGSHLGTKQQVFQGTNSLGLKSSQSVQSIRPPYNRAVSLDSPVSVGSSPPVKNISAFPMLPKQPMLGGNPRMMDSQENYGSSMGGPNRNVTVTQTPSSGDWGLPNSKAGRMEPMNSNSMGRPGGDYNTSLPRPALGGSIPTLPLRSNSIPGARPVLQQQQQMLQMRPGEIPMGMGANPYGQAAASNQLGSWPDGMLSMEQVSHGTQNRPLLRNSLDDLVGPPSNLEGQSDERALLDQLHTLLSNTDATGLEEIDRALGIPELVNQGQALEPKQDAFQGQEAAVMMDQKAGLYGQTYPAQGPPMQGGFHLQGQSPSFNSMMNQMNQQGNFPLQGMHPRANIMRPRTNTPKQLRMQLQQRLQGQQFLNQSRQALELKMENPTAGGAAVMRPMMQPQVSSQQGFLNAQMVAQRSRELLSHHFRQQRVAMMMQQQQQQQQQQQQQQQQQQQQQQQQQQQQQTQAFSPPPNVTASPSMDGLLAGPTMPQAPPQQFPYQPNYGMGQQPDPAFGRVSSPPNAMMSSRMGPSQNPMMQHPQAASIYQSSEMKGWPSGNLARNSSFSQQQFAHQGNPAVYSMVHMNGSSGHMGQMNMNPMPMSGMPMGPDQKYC

[2] = tested on: transactivating tegument protein VP16 (Human herpesvirus 1), Gal4-VP16 luciferase reporter; test: repression of VP16-driven luciferase reporter – cell-based, luminescence, high throughput, counter-screen for SRC3 inhibitor project (AID 588794; in the data active = inhibition above about 30%); details: mammalian cells, at 3.6 µM, stronger effect = higher value
[3] = target: Nuclear receptor coactivator 1 (Homo sapiens) (UniProt Q15788); test: NCOA1 GAL4-fusion reporter inhibition – cell-based, luminescence, quadruplicate, confirmation (AID 588820;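 active = mean inhibition above 46.68%, the untreated control wells mean plus 3 SD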;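 also: 0% = DMSO wells and 100% = gossypol 36 µM treated wells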); details: HEK293 GAL4-SRC1 luciferase reporter, at 3.6 µM, stronger effect = higher value
[4] = repression of VP16-driven luciferase reporter – cell-based, luminescence, high throughput, counter-screen for SRC1 inhibitor project (AID 588824; in the data active = inhibition above about 25%); details: cell-based VP16 transactivation luciferase luminescence; at 3.6 µM; stronger effect = higher value
[5] = StAR promoter reporter inhibitors, counter-screen for LRH-1 inverse agonist project, cell-based, luminescence, high throughput (AID 651611; in the data active = inhibition above about 28%); details: StAR promoter luciferase reporter counterscreen, at 3.6 µM, stronger effect = higher value
[6] = target: Nuclear receptor subfamily 5 group A member 2 (Homo sapiens) (UniProt O00482); test: NR5A2 activity suppression in reporter cells – cell-based, luminescence, confirmation (AID 651613; in the data active = inhibition above about 42%;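 also: HEK293T cells co-transfected with LRH-1 and StAR promoter luciferase reporter; 0% = vehicle wells and 100% = parental cells lacking receptor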); details: cell-based LRH-1 luciferase reporter, inverse agonism; at 3.6 µM; stronger effect = higher value
Chain of Nuclear receptor subfamily 5 group A member 2 (Homo sapiens) (O00482 whole entry, looked up): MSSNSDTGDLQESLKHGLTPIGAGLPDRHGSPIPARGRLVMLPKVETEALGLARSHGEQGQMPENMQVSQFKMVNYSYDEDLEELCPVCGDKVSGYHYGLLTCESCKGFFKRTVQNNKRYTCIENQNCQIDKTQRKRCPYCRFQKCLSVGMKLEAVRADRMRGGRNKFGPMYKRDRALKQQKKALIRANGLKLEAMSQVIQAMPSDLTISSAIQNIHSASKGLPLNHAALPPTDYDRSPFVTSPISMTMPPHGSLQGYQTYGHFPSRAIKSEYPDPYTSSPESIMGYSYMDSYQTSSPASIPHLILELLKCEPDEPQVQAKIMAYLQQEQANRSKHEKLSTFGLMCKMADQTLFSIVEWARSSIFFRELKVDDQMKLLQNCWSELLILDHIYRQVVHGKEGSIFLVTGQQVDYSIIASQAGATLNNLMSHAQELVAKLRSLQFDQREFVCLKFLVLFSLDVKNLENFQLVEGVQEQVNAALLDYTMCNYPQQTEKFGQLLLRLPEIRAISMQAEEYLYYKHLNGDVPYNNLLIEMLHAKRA

[7] = target: Steroidogenic factor 1 (Homo sapiens) (UniProt Q13285); test: inverse agonism at SF1 nuclear receptor – cell-based, luminescence, high throughput, counter-screen for LRH-1 inverse agonist project (AID 651614; in the data active = inhibition above about 44%;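 also: cells cotransfected with StAR promoter reporter and SF1 expression vector; 0% = vehicle on cells with receptor and 100% = vehicle on cells lacking receptor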); details: cell-based SF1 luciferase reporter, at 3.6 µM, stronger effect = higher value
Chain of Steroidogenic factor 1 (Homo sapiens) (Q13285 whole entry, looked up, the tested form may be a part): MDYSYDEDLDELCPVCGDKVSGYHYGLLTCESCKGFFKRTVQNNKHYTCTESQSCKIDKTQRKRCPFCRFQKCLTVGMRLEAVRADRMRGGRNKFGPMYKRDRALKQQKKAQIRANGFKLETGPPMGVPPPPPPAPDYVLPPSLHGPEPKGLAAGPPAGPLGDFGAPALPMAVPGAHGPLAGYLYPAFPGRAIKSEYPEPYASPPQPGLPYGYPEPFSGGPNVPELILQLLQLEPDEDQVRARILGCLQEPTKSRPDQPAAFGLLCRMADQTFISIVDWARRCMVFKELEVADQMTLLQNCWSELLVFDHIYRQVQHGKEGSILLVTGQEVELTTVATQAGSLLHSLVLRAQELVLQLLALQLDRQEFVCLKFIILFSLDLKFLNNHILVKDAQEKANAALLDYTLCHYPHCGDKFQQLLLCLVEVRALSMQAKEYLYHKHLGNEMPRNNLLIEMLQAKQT

[8] = compounds suppressing VP16-driven luciferase signal – cell-based, luminescence, high throughput, counter-screen for LRH-1 inverse agonist project (AID 651615; in the data active = inhibition above about 33%); details: Gal4-VP16 luciferase reporter cells, at 3.6 µM, stronger effect = higher value
[9] = tested on: transactivating tegument protein VP16 (Human herpesvirus 1); test: compounds suppressing VP16-driven luciferase signal – cell-based, luminescence, single concentration, counter-screen for SRC2 inhibitor project (AID 652007); details: cell-based VP16 transactivation luciferase reporter, at 8.9 µM, stronger effect = higher value
[10] = target: Nuclear receptor coactivator 2 (Homo sapiens) (UniProt Q15596); test: inhibition of GAL4-SRC2 driven luciferase expression – cell-based, luminescence, HEK293, triplicate, confirmation (AID 652008;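 active = mean inhibition above 46.5%, the solvent-only control mean plus 3 SD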;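 also: 0% = DMSO-treated cells and 100% = Gossypol at 36 µM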); details: HEK293 GAL4-SRC2 luciferase reporter, at 8.9 µM, stronger effect = higher value
Chain of Nuclear receptor coactivator 2 (Homo sapiens) (Q15596 whole entry, looked up, the tested form may be a part): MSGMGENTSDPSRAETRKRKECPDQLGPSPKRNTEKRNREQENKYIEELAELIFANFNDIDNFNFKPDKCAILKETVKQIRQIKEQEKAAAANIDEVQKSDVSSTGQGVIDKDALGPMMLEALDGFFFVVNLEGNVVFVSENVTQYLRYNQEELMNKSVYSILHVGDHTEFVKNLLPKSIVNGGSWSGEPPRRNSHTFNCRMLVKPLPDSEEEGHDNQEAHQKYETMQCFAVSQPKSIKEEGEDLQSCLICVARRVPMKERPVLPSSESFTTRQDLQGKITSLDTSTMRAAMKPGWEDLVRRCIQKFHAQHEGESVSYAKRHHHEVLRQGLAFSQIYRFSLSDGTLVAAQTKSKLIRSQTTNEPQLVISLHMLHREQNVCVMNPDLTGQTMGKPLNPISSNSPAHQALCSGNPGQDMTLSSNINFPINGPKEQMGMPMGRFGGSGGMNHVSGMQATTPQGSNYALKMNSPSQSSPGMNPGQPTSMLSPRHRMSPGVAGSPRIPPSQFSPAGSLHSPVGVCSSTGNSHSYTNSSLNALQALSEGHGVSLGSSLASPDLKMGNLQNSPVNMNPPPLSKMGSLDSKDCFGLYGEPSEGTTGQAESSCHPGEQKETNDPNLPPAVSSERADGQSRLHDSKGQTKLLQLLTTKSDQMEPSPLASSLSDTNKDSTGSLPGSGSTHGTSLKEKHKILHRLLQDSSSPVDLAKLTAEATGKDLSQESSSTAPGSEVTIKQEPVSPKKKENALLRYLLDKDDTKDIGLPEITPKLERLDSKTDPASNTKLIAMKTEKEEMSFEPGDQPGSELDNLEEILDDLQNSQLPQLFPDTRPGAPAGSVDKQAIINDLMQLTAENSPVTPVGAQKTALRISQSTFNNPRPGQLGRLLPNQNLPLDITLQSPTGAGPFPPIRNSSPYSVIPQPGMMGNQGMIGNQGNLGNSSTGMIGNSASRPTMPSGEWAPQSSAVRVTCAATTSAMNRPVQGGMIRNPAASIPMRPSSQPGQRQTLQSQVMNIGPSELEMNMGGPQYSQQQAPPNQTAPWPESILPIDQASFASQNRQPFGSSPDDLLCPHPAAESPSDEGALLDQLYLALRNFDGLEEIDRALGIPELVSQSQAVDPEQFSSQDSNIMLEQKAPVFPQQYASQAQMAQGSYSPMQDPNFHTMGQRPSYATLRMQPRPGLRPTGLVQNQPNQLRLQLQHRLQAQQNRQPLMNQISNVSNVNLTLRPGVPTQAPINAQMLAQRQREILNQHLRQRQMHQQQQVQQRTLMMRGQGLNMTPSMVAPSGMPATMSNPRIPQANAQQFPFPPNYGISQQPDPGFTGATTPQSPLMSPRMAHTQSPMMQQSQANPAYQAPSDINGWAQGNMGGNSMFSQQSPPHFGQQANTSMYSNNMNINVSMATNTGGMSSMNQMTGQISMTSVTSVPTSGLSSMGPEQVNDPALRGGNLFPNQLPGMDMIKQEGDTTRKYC

Row | Structure (SMILES) | inhibition [1] | inhibition [2] | inhibition [3] | inhibition [4] | inhibition [5] | inhibition [6] | inhibition [7] | inhibition [8] | inhibition [9] | inhibition [10]
1 | O=C(OC(c1ccccc1)c1nccc2ccccc12)c1ccccc1 (stereo not given) | 57.4% (active) | 42.8% (active) | 26.3% | 21.7% | 43.4% (active) | -16.8% | 45.4% (active) | -4.96% | 30.1% | 67.6% (active)
2 | Cc1ccc(-c2nc(-c3ccccn3)no2)cc1 | 59.3% (active) | 48.7% (active) | 29% | 43.9% (active) | 39.1% (active) | 11% | 52% (active) | 25% | 66.8% (active) | 85.5% (active)
3 | COc1ccc([C@@]23Oc4cc(OC)cc(OC)c4[C@]2(O)[C@H](O)[C@H](C(=O)N(C)C)[C@H]3c2ccccc2)cc1 | 95.7% (active) | 93.7% (active) | 85.6% (active) | 92.9% (active) | 97.6% (active) | 111% (active) | 99.3% (active) | 98.2% (active) | 56.2% (active) | 68.6% (active)
4 | O=C(CN1C(=O)c2ccccc2S1(=O)=O)c1ccc2c(c1)OCCCO2 | 93.3% (active) | 92.4% (active) | 82.5% (active) | 91.8% (active) | 91% (active) | 99.8% (active) | 92.4% (active) | 90.3% (active) | 94.4% (active) | 98% (active)
5 | CC(=O)NC(c1ccc(C(C)C)cc1)c1ccc2cccnc2c1O (stereo not given) | 74.3% (active) | 58.4% (active) | 65.9% (active) | 60.9% (active) | 89.1% (active) | 105% (active) | 86.2% (active) | 75% (active) | -23.1% | 26.8%
6 | COc1ccccc1-c1nnc(Sc2nc([N+](=O)[O-])nn2C)o1 | 58.5% (active) | 32.7% (active) | 18.7% | 36.4% (active) | 59.9% (active) | 62% (active) | 38.3% | 64.1% (active) | 46.1% (active) | 65.3% (active)
7 | Cc1ccc(C(=O)O/N=C(\N)c2ccccn2)c(Cl)c1 | 28.7% | 11.1% | -47.4% | -23.7% | -22.8% | -86.9% | 4.43% | -54.1% | 50.6% (active) | 70.8% (active)
8 | O=C(CCCN1C(=O)/C(=C/c2ccccc2Cl)SC1=S)NNC(=O)c1ccccc1Cl | 58% (active) | 31.3% (active) | 40% | 40.9% (active) | 54.6% (active) | 55.1% (active) | 46.8% (active) | 45% (active) | 80.7% (active) | 87.5% (active)
9 | COc1cc(SC)ccc1C(=O)Nc1nc2ccccc2[nH]1 | 92.1% (active) | 90% (active) | 85.9% (active) | 89.4% (active) | 95.1% (active) | 103% (active) | 96.5% (active) | 92.6% (active) | 96.4% (active) | 99.5% (active)
10 | COc1cc(C(=O)/C=C/c2cccnc2)c([N+](=O)[O-])cc1OC | 33.2% | 45.3% (active) | 29.4% | 48.8% (active) | 59.3% (active) | 59.1% (active) | 56.7% (active) | 68.5% (active) | 18.2% | 45.8%
11 | Nc1ccc(-c2cc3ccccc3oc2=O)cc1 | 43.5% (active) | 20.6% | 45% | 18.9% | 52.2% (active) | 73.5% (active) | 65.2% (active) | 34.1% (active) | 67.1% (active) | 94.6% (active)
12 | CN(C(=O)COc1ccccc1C(=O)NCCOc1ccccc1)c1ccccc1 | 20.1% | 32.4% (active) | -24.3% | 32.8% (active) | 63.6% (active) | 31.8% | 54.3% (active) | 37.1% (active) | 36.4% (active) | 47.3% (active)
13 | COC(=O)c1cn(NC(=O)c2cc([N+](=O)[O-])ccc2F)c(=O)c2ccccc12 | 83.8% (active) | 83.6% (active) | 51.1% (active) | 81% (active) | 89% (active) | 102% (active) | 92.9% (active) | 84.3% (active) | 27.7% | 64.7% (active)
14 | C=C1C(=O)[C@]23C[C@H]1CCC2[C@@]1(C)C(C[C@@H]3O)[C@](C)(C(=O)OC)CC[C@@H]1O (stereo not given in full) | 40% | 24.9% | -14.1% | 37.1% (active) | 43.8% (active) | 41.3% (active) | 42.4% | 49.4% (active) | 34.8% | 49.3% (active)
15 | CCC1=C(CC2NCCc3ccccc32)CC2c3cc(OC)c(OC)cc3CCN2C1 (stereo not given) | 90.6% (active) | 84.9% (active) | 63.7% (active) | 85.7% (active) | 87.4% (active) | 98.3% (active) | 88.3% (active) | 93.9% (active) | 47.1% (active) | 52.6% (active)
16 | Cc1ccc(N(Cc2cc(=O)[nH]c3ccccc23)C(=O)CCl)c(C)c1 | 55.3% (active) | 34.3% (active) | 34.3% | 24.6% | 37.3% (active) | 72.4% (active) | 75.5% (active) | 46% (active) | 44.4% (active) | 60% (active)
17 | CN1CCN(c2ccc(-c3ccc4ccccc4n3)cc2)CC1 | 72.1% (active) | 62.6% (active) | 34.8% | 36.6% (active) | 63.8% (active) | 8.01% | 64% (active) | 26.9% | 61.1% (active) | 79.3% (active)
18 | Cc1cc2sc3ccc(C#CC4(O)CCCCC4)cc3c(=O)c2cc1C | 95.4% (active) | 93.6% (active) | 90.4% (active) | 89.7% (active) | 91.2% (active) | 91.2% (active) | 92.6% (active) | 88.9% (active) | 94.2% (active) | 98.3% (active)
19 | COc1cc2cc(C(=O)Nc3ccc4c(c3)OCCO4)[nH]c2cc1OC | 27.4% | -26.5% | -2.55% | -48.8% | -32.3% | -49.1% | -20.5% | -35.9% | -41.9% | 38.2%
20 | O=C(NCCc1ccccc1F)c1ccc2c(c1)OCCO2 | 67.2% (active) | 57.6% (active) | -11.5% | 54.6% (active) | 65.5% (active) | 55.3% (active) | 72.4% (active) | 60.5% (active) | 74.1% (active) | 89.9% (active)
21 | O=C(CN1C(=O)c2ccccc2S1(=O)=O)c1ccc2c(c1)OCCO2 | 87.8% (active) | 89.7% (active) | 64% (active) | 84.8% (active) | 85.1% (active) | 86.3% (active) | 84.5% (active) | 84.4% (active) | 91.4% (active) | 95.2% (active)
22 | COc1ccc(C[C@H](N)C(=O)N[C@H]2[C@@H](O)[C@H](n3cnc4c(N(C)C)ncnc43)O[C@@H]2CO)cc1 | 97% (active) | 94.2% (active) | 89.3% (active) | 91.8% (active) | 97% (active) | 111% (active) | 99.4% (active) | 99.4% (active) | 91% (active) | 92.4% (active)
23 | C=C(C(=O)c1ccccc1)C(NC(C)(C)C)c1ccccc1 (stereo not given) | 45% (active) | 90.4% (active) | -116% | 90.2% (active) | 58.5% (active) | 93.7% (active) | 87.4% (active) | 92.9% (active) | 78.7% (active) | 44.6%
24 | CC1(C)N=C(N)N=C(N)N1c1ccc(CCCCc2ccccc2)cc1 | 31.1% | 68.2% (active) | 60.1% (active) | 66% (active) | 63.7% (active) | 89.9% (active) | 85.7% (active) | 80.6% (active) | 26.9% | 29.4%
25 | CC(C)CCCCCCCCCCCCC(=O)NCC(=O)NC1C(C)OC(Nc2ncnc3nc[nH]c23)C(O)C1O (stereo not given) | 98.9% (active) | 98.8% (active) | 96.6% (active) | 98.8% (active) | 94.7% (active) | 111% (active) | 97.7% (active) | 95.8% (active) | 76.9% (active) | 72.2% (active)
26 | CC(C)(C)c1ccc(C(=O)O/N=C(\N)c2ccccc2)cc1 | 74.5% (active) | 73.6% (active) | 61.1% (active) | 58.3% (active) | 61.9% (active) | 55% (active) | 64.8% (active) | 51.1% (active) | 76.9% (active) | 87.7% (active)
27 | CCC(C)(C)c1ccc(Oc2ccc(N)cc2)cc1 | 64.5% (active) | 52.2% (active) | 51.2% (active) | 48% (active) | 57.4% (active) | 87.3% (active) | 72.8% (active) | 63.9% (active) | 90.3% (active) | 95.4% (active)
28 | COc1cccc2c1C(=O)c1c(O)c3c(c(O)c1C2=O)CC(O)(C(=O)CO)CC3OC1CC(N(C)C)C(O)C(C)O1 (stereo not given) | 96.6% (active) | 97% (active) | 85.8% (active) | 96.7% (active) | 85.1% (active) | 107% (active) | 96% (active) | 96.5% (active) | 36.9% (active) | 57.6% (active)
29 | Nc1ccc(Oc2cccc(Oc3ccc(N)cc3)c2)cc1 | 43.4% (active) | 29.6% (active) | 24.3% | 27.6% (active) | 47.8% (active) | 75.6% (active) | 67.8% (active) | 47.5% (active) | 88.8% (active) | 92.8% (active)
30 | CCCc1ccc(-c2ccc(/C=C/C(=O)O)cc2)nc1 | 76% (active) | 71.9% (active) | 70.6% (active) | 67.7% (active) | 77.9% (active) | 85.6% (active) | 76.9% (active) | 68.6% (active) | 85.7% (active) | 94.6% (active)
